Only some compounds are listed: those with a hit (about 6.8% of all), similar ones and a draw of the others.
Spn DPM-DC inh: blocks S. pneumoniae diphosphomevalonate decarboxylase; purified DPM-DC, PK/LDH coupled NADH fluorescence; actives 0.49% (n = 65,000); calls only at 10 µM;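 active = the 320 compounds with the highest percent inhibition in the single-dose primary screen, excluding strongly autofluorescent ones, cut at about 32% in these data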;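 also: kinetic rate of NADH fluorescence loss reporting ADP formed by the decarboxylase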
NADH enzymes: inhibitors of enzymes used to reach an NAD/NADH endpoint; coupled PK/LDH NADH assays, four targets; IC50, µM (highest dose often 10 µM); actives 0.02% (n = 65,000);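 active = single-dose screening hits from any of four coupled enzyme assays that gave an IC50 when retested across doses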;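 also: the DPM-DC format reads NADH fluorescence rather than 340 nm absorbance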
PMK inhibit: inhibitors of Streptococcus pneumoniae phosphomevalonate kinase | purified PMK, PK/LDH-coupled NADH absorbance 340 nm | inhibition, % at 10 µM | actives 0.49% (n = 65,000);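 active = top-ranked compounds by inhibition in the single 10 µM screen, taking a fixed number of the strongest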
A340 absorber: compound absorbs light at 340 nm; compound absorbance at 340 nm, fold over control; fold change at 10 µM; 65,000 tested, under 10 active; AID 708;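 active = at 10 µM dose, initial 340 nm absorbance at least 2 fold that of control wells; inactive = change under 2 fold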;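 also: initial absorbance extrapolated from kinetic A340 decline of NADH oxidation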
Spn MK inh: blocks S. pneumoniae mevalonate kinase; purified MK, PK/LDH-coupled NADH absorbance 340 nm; inhibition, % at 10 µM; actives 0.48% (n = 65,000);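 active = ranked among the strongest by inhibition in the single 10 µM screen, a fixed top-ranked set picked for dose follow-up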
Fluor 339 460: intrinsic fluorescence of library compounds, ex339/em460 – biochemical, MLSMR library, data from DPM-DC assay, artefact control, profiling panel. fluorescence fold increase at 10 µM. actives 5.5% (n = 65,000). compound autofluorescence, ex339/em460 nm, NADH buffer; hits give high values; 1 = no-compound wells, NADH background;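 active = at 10 µM, mean starting fluorescence two-fold or more over control wells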;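 also: signal is the first read of a kinetic run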
Large screens that a line does not name were inactive.

COC(=O)C(C)Oc1ccc2c3c(c(=O)oc2c1)CCCCC3 (centres undefined)	Fluor 339 460 3 (not shown: Spn DPM-DC inh)
C=CCOC(=O)C1=C(C)NC(SCC(=O)NC(=O)OCC)=C(C#N)C1c1cccnc1 (centres undefined)	Fluor 339 460 3.1
COc1cc(OC)c(OC)cc1CN1CCN(c2ccccc2OC)CC1	Spn MK inh 43
O=C(Nc1nnc(-c2ccc3c(c2)OCCO3)o1)c1ccc(Cc2ccccc2)cc1	Fluor 339 460 2.1 (not shown: Spn DPM-DC inh)
COc1ccc(N2CCN(C(c3ccco3)c3sc4nc(C)nn4c3O)CC2)cc1 (centres undefined)	PMK inhibit 27
Cc1ccc(S(=O)(=O)N2CCN(Cc3ccccc3C(F)(F)F)CC2)cc1	Spn MK inh 44
c1cc(-c2nc3cc(Oc4ccc5oc(-c6ccncc6)nc5c4)ccc3o2)ccn1	Fluor 339 460 2.6
Cc1ccc(S(=O)(=O)NC(CN2CCOCC2)=NCCNS(=O)(=O)c2ccccc2)cc1	none
O=C1CCCC2=C1C1(CCCC1)N=C(Nc1nc3ccccc3s1)N2	Fluor 339 460 2
CCOC(=O)c1c(NC(=O)c2cccs2)sc2c1CC(C)(C)OC2	Fluor 339 460 2.1
COC(=O)CSc1nnc2c3c4c(sc3nc(-n3nc(C)cc3C)n12)COC(C)(C)C4	Fluor 339 460 2.7
CN1CC2=Cc3ccccc3OC23Oc2ccccc2C=C3C1	none
CCCCn1c(=NC(=O)c2cccnc2)c(C(=O)OCC)cc2c(=O)n3ccccc3nc21	Fluor 339 460 2.3 (not shown: Spn DPM-DC inh)
COCC(=O)Nc1nnc(-c2cccs2)s1	none
CC[N+](C)(C)c1cccc(O)c1	none
Cc1ccc(S(=O)(=O)N2CCCCC2)cc1C(=O)Nc1ncn[nH]1	none
CCC(=O)N/C(N)=N/c1nc(C)c2cc(OC)ccc2n1	Fluor 339 460 2.1 (not shown: Spn DPM-DC inh)
CCN1CCCC1CNC(=O)C1c2cc(OC)c(OC)cc2C(=O)N(C)C1c1cccnc1 (centres undefined)	none
CCOc1cc2oc(=O)c3c(c2cc1Cl)CCC3	none
O=C(CCn1c(=O)sc2ccccc21)NCCN1CCOCC1	none
O=C(O)c1ccc2cccc(Cl)c2c1O	Fluor 339 460 2.54
Cc1cc(NCCN2CCOCC2)n2nc(C)c(-c3ccc(Cl)cc3)c2n1	Fluor 339 460 2.4
COc1ccc(C2Nc3ccccc3C(=O)N2O)cc1OC (centres undefined)	none
CCOC(=O)c1cnn2c(N)c(C#N)nnc12	none
COc1ccccc1-c1cc(C(=O)Nc2ccccc2SC)no1	Fluor 339 460 2.8
CC(C)(C)NC(=O)CN(Cc1cccnc1)C(=O)c1csnn1	none
O=C(CCc1nc(-c2ccccc2F)no1)NCCN1CCc2ccccc2C1	Spn DPM-DC inh active
Cc1cccc(-c2nnc3n2N=C(c2ccccc2Br)CS3)c1	none
N#Cc1sc2nc(-c3ccccc3)cc(-c3ccco3)c2c1N	none
CC(C)OC(=O)CSc1nc(N)c(C#N)c(-c2cccs2)c1C#N	none
CCc1c(C)c2ccc(OCC(N)=O)cc2oc1=O	Fluor 339 460 3.7 (not shown: Spn DPM-DC inh)
CC1CCCN(c2nc3c(c(=O)[nH]c(=O)n3C)n2CCCc2ccccc2)C1 (centres undefined)	none
O=C(CSc1nnc(-c2ccccc2O)o1)Oc1ccc(OCc2ccccc2)cc1	Fluor 339 460 4 (not shown: Spn DPM-DC inh)
CCC(C)C(=O)Nc1nnc(-c2cccs2)s1 (centres undefined)	Fluor 339 460 2.6
O=C1CCC(C(=O)N(Cc2ccco2)C2(C(=O)NC3CCCC3)CCCCC2)N1 (centres undefined)	Spn DPM-DC inh active
COC(=O)c1[nH]c2ccc(C)cc2c1NC(=O)CN1CCN(Cc2ccccc2)CC1	Fluor 339 460 2.9
Cc1cc2n(n1)C(c1sccc1C)Nc1ccccc1-2 (centres undefined)	none
CC1CN(c2oc(-c3ccco3)nc2C#N)CC(C)O1 (centres undefined)	Fluor 339 460 3.8 (not shown: Spn DPM-DC inh)
Cc1cc(C(F)F)n2nc(C(=O)Nc3cccc(C(F)(F)F)c3)nc2n1	none
COc1ccccc1-c1cc(C(=O)Nc2cccnc2)no1	none
CCn1c(=O)c(C(=O)Nn2c(C)nc3ccccc3c2=O)c(O)c2ccccc21	none
CSc1ccc(-c2c(C#N)c(N)nc3c2CCCC3)cc1	Fluor 339 460 3.68 (not shown: Spn DPM-DC inh)
O=C(CN(CCN1CCOCC1)C(=O)Cn1nnc(-c2ccc(F)cc2)n1)NC1CCCCC1	Fluor 339 460 3.6 (not shown: Spn DPM-DC inh)
COc1ccc2[nH]c(=O)c(CN(CCO)C(=O)c3ccccc3F)cc2c1	Fluor 339 460 2.9
CC1CN(S(=O)(=O)c2cccc(C(=O)OCC(=O)Nc3ccc4c(c3)OCO4)c2)CC(C)O1 (centres undefined)	none
CCCCn1cnc2c(cnn2-c2ccc(F)cc2)c1=O	none

Assay outcomes as filed in PubChem.
